Drawing on PubChem BioAssay (NCI), this text covers growth for 30 molecules.

About 83,000 compounds went through this panel and 20% of them were active in at least one assay; those are over-represented in the sample as a whole.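 Assay: single dose, 48 h. Readout: percent growth (0 = no net growth; negative = cell death). Active: <10.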 Unmarked numbers belong to inactive results. The source made the active and inactive calls.

What all share (assay): NCI-60 one-dose screen, 48 h (100 = growth as untreated, 0 = no growth, -100 = all killed)
Common to all, as to conditions: 10 µM

In assay [1] the test system is T-47D breast.
For assay [2], the system named is BT-549 breast.
For assay [3], the system named is MDA-MB-435 melanoma.
The test system of assay [4] is SW-620 colon.
Assay [5] has as its system MCF7 breast.
Assay [6] deals with HCT-116 colon.
The subject of assay [7] is HCC-2998 colon.
Assay [8] relates to KM12 colon.
Assay [9] has as its system MDA-MB-468 breast.

Turning to `Cc1ccc(-c2nc(Nc3ccc(C)c(S(N)(=O)=O)c3)c3ccccc3n2)cc1`, the growth was 84.2% in assay [1]; 104% in assay [2]; 74.6% in assay [3]; 37.2% in assay [4]; 26.2% in assay [5]; 29.5% in assay [6]. The growth was 49.5% in assay [7], 40% in [8] and 1.27% (active) in [9].
In the case of `O=c1c2ccccc2nc(COc2ccccc2)n1/N=C/c1ccc(N2CCCC2)cc1`, the growth in assay [1] is 57.7%; in assay [2], 84.8%; in assay [3], 99.5%; in assay [4], 109%; in [5], 87.6%; in assay [6] it was 79.5%. Besides, the growth in assay [7] was 106%; in assay [8], 96.7%; in assay [9], 137%.
As for `Brc1ccc(/C=C/c2n(Cc3ccc4ccccc4c3)c3ccccc3[n+]2Cc2ccc3ccccc3c2)cc1`, the growth in [1] is -58.1% (active); in assay [2], -56.6% (active); in assay [3], -94% (active); in assay [4], -73.9% (active); in assay [5] it was -65.7% (active); in assay [6], -86.5% (active). Further, the figures for the growth in [7], in [8] and in assay [9] were -98% (active), -40.7% (active) and -88.7% (active), respectively.
In the case of `Cc1ccc(C(=O)NNC(=O)CSc2nc3ccccc3c(=O)[nH]2)cc1`, the growth was 95.8% in assay [1]; 94.2% in [2]; 101% in [3]; 103% in assay [4]; 92.3% in [5]; 107% in assay [6]. The growth was 105% in assay [7], 107% in assay [8] and 84.6% in [9].
Take `N#Cc1ccc(-c2nn(-c3ccc(C(=O)O)cc3)cc2CNc2ccc(Cl)cc2)cc1`: the growth in assay [1] is 74.3%; in assay [2] it was 62.6%; in assay [3], 89.7%; in [4], 87.2%; in assay [5] it was 70.8%; in assay [6], 53.8%. For the same molecule, the figures for the growth in [7], in assay [8] and in [9] were 89.4%, 67% and 116%, respectively.
For `O=c1[nH]c2ccccc2cc1CSc1ccc(Nc2nccc(-c3ccc4ccccc4c3)n2)cc1`, the growth in [1] is 86.8%; in [2], 48.6%; in assay [3], 69.8%; in [4] it was 32.9%; in assay [5], 19%; in assay [6], 26.2%. Also, the results for the growth in [7], in assay [8] and in assay [9] were 63.5%, 50.2% and -3.76% (active), respectively.
With `Cc1ccc(C(C)C)cc1NC(=O)c1ccccc1O`, the growth in assay [1] is 22%; in assay [2] it was -2.14% (active); in [3], 44.7%; in assay [4], 62.8%; in assay [5], 40.2%; in assay [6], 34.6%. Also, the growth in assay [7] was 47.5%; in [8], 48.5%; in assay [9] it was 40%.
`COc1ccc2cc([C@H](C)C(=O)NCc3ccccc3)ccc2c1`: the growth in assay [1] was 41.5%; in assay [2], 42.8%; in [3], -13.2% (active); in [4], 29.3%; in assay [5], 22.5%; in [6] it was 37%. The growth in assay [7] was 50.7%; in [8] it was 39.1%; in [9] it was -20.3% (active).
Take `CN(C)c1ccc(/C=C/C(=O)c2ccc(NC(=O)CN3C(=O)NC(C)(c4ccccc4)C3=O)cc2)cc1` (configuration not stated): the growth in assay [1] was 22.1%; in [2] it was 49.6%; in assay [3] it was 34%; in assay [4], 74.5%; in assay [5], 11.8%; in assay [6] it was 26.4%. Besides, the growth in assay [7] is 38.5%; in [8], 23.7%; in [9] it was 7.04% (active).
Turning to `O=C(Cn1nc(-c2ccccc2)ccc1=O)NNC(=S)NC1CCCCC1`, the growth in [1] was 82%; in assay [2], 111%; in [3], 110%; in [4] it was 113%; in assay [5], 99.4%; in [6] it was 112%. In addition, the growth in assay [7] is 114%; in assay [8], 109%; in assay [9], 103%.
On to `COc1cc2c(cc1OC)CN(CCCCOc1cc(O)c3c(=O)cc(-c4ccccc4)oc3c1)CC2`, for which the growth in [1] was 1.69% (active); in assay [2], 63.6%; in assay [3] it was 67.5%; in assay [4], 62.8%; in [5], 29.3%; in [6], 0.234% (active). Also, the values for the growth in [7], in assay [8] and in assay [9] were -7.68% (active), 80.1% and -7.3% (active), respectively.
As for `COc1ccc(-c2ccc(/C=N/NC(=O)c3[nH]c4ccc(Br)cc4c3-c3ccccc3)s2)cc1`, the growth in [1] was 72%; in [2], 117%; in assay [3], 107%; in assay [4] it was 44.8%; in assay [5], 6.19% (active); in assay [6], 37.5%. Besides, the growth was 85.5% in [8] and 76.6% in assay [9].
For the molecule `COc1cc(/C=N/NC(=O)c2ccc3nc(-c4ccc(Cl)cc4)[nH]c3c2)cc(OC)c1OC`, the growth was -58.6% (active) in assay [1]; -81.5% (active) in [2]; -67.3% (active) in assay [3]; -22.1% (active) in assay [4]; -72.8% (active) in assay [5]; -67.5% (active) in assay [6]. Besides, the growth in assay [8] was -33% (active).
As for `COc1cc(NC(=O)CSc2nnc(-c3ccc4nc(-c5ccc(Cl)cc5)[nH]c4c3)o2)cc(OC)c1OC`, the growth in assay [1] is 13.2%; in assay [2] it was 63.1%; in assay [3] it was 67.8%; in [4], 80.1%; in [5] it was 29.1%; in assay [6], 37.1%. The growth in assay [8] is 70%; in assay [9], 58.3%.
Take `CO[C@H]1CSS[C@@H]1Cn1nc(-c2ccc(Oc3ccccc3)cc2)c2c(N)ncnc21`: the growth in assay [1] is 2.61% (active); in [2], 4.49% (active); in assay [3], -46.5% (active); in assay [4], 66.4%; in assay [5] it was 10.2%; in assay [6] it was 7.35% (active). For the same molecule, the values for the growth in assay [8] and in assay [9] were 17.5% and -21.2% (active), respectively.
For the molecule `C=CC(=O)Nc1ccc(C(=O)/C=C/c2ccc(N(C)CCF)cc2)c(O)c1`, the growth in [1] was 5.88% (active); in assay [2] it was -65% (active); in assay [3] it was -46.7% (active); in [4], 5.99% (active); in assay [5], -19.5% (active); in assay [6], -66.2% (active). The growth is -78.4% (active) in assay [7], -82.6% (active) in assay [8] and -73.6% (active) in [9].
Consider `COc1cnc2c(c1)C(=O)c1c-2n(CCCNCCO)c(=O)c2cc(OC)c(OC)cc12`, for which the growth in assay [1] is 10.1%; in assay [2], 40.7%; in [3] it was 49.7%; in [4] it was 38.4%; in [5], 5.82% (active); in assay [6], 1.67% (active). In addition, the growth in assay [8] was 54.5%; in [9], -48.8% (active).
Consider `CC(=O)Nc1ccc(-c2cn(-c3cccc(C(=O)Nc4cccc(OC(F)(F)F)c4)c3)nn2)cn1`, for which the growth was 93.2% in [1]; 96.7% in assay [2]; 61.4% in [3]; 90.1% in [4]; 70.1% in assay [5]; 88.6% in assay [6]. The figures for the growth in assay [8] and in [9] were 30.1% and 86.7%, respectively.
As to `CC(=O)C1=C(C)NC(SCC(=O)Nc2ccc(S(=O)(=O)Nc3cc(C)on3)cc2)=NC1c1ccccc1` (configuration not stated), the growth was 99.3% in assay [1]; 114% in [2]; 99.6% in assay [3]; 106% in [4]; 87.5% in [5]; 105% in [6]. Further, the growth in assay [8] is 99.8%; in [9] it was 111%.
Regarding `Cc1cc(=O)oc2cc(OCCCCOc3ccc(/C=C/C(=O)Nc4ccccc4[N+](=O)[O-])cc3)ccc12`, the growth in assay [1] was 100%; in assay [2] it was 117%; in [3], 112%; in assay [4], 114%; in assay [5], 97%; in assay [6], 115%. Moreover, the growth is 120% in [7], 109% in assay [8] and 169% in assay [9].
For `CCOc1ccc(Nc2nc3ccccc3nc2Nc2ccc(OCC)cc2)cc1`, the growth was 32.1% in assay [1]; 70.7% in [2]; 52.9% in assay [3]; 75.5% in assay [4]; 32.9% in [5]; 17.8% in [6]. The growth in [8] was 47.4%; in [9], 25.4%.
As for `COc1ccc(-c2ccc(SCC(=O)Nc3ccc(C#N)cc3)nn2)cc1`, the growth in assay [1] was 79.5%; in assay [2], 88.6%; in assay [3], 98.8%; in assay [4], 102%; in assay [5] it was 88.8%; in [6], 87%. The growth is 99.9% in assay [8] and 88.1% in [9].
In the case of `O=c1oc2ccc(-c3ccc(F)cc3F)cc2c(=O)n1-c1ccc(F)cc1`, the growth is -20.5% (active) in assay [1]; -25.8% (active) in [2]; 0.996% (active) in assay [3]; 10.2% in [4]; -4.67% (active) in assay [5]; 8.96% (active) in assay [6]. Further, the growth in assay [8] is -0.662% (active); in assay [9], -29.8% (active).
Turning to `O=C(Nc1ccc(F)c(Cl)c1)c1cc(-c2ccc(F)cc2F)ccc1O`, the growth in assay [1] was -6.69% (active); in assay [2], -37.6% (active); in assay [3], 0.745% (active); in assay [4], 6.07% (active); in [5] it was -16.1% (active); in assay [6], 9.19% (active). In addition, the growth in assay [8] is -16% (active); in [9], -44.4% (active).
With `Cc1cc2nc3c4ccccc4n(CCO)c3nc2cc1C`, the growth in assay [1] is 73.5%; in [2], 78.7%; in assay [3], 94.6%; in assay [4], 75.5%; in assay [5] it was 52.1%; in assay [6] it was 34.4%. Moreover, the growth is 92.2% in [8] and 74.4% in assay [9].
As to `COc1cc2c(c(OC)c1OC)C(=O)CC(c1cccc(NC(=O)c3cccc(N)c3)c1)O2` (configuration not stated), the growth was 35.5% in assay [1]; 63.8% in assay [2]; 77.4% in assay [3]; 94.1% in [4]; 57.8% in assay [5]; 65.4% in assay [6]. The results for the growth in [8] and in assay [9] were 72.2% and 65.6%, respectively.
`O=C(CNc1nc(-c2ccccc2)cs1)Nc1ccc(Br)cc1`: the growth in assay [1] was -51.4% (active); in assay [2] it was -61.2% (active); in assay [3], -1.09% (active); in [4], -64.6% (active); in [5], -82.2% (active); in assay [6] it was -44.9% (active). The growth in assay [8] was -68.3% (active); in [9], -84.1% (active).
`Cc1cc(C(F)(F)F)ccc1C(=O)Nc1sc2c(c1C#N)CCC(=O)C2`: the growth is -34% (active) in assay [1]; -76.1% (active) in [2]; -48.1% (active) in assay [3]; -34.4% (active) in assay [4]; 2.31% (active) in [5]; 5.39% (active) in [6]. For the same molecule, the growth in assay [8] was -8.98% (active); in assay [9], -44.4% (active).
In the case of `Cc1ccc2nc(COc3ccc(C(=O)NNC(=S)NC(=O)c4ccccc4)cc3)[nH]c2c1`, the growth was 60.5% in [1]; 81.8% in [2]; 64.3% in assay [3]; 39.5% in assay [4]; 30.6% in [5]; 38.5% in assay [6]. Further, the growth in assay [8] was 49.4%; in assay [9], 55.6%.
On to `N[C@@H](CSSC[C@H](N)C(=O)Nc1ccc(OCC2CCCC2)cc1)C(=O)Nc1ccc(OCC2CCCC2)cc1`, for which the growth in assay [1] is -68.9% (active); in assay [2] it was -63.5% (active); in [3], -100% (active); in [4] it was -84% (active); in assay [5], -73% (active); in assay [6] it was -35.9% (active). For the same molecule, the growth is -80.6% (active) in assay [8] and -93.4% (active) in assay [9].
